From PubChem BioAssay (EPA / NIEHS) come the findings set out here.

Test [1] can be described thus: ATG_M_32_CIS: Attagene CIS-FACTORIAL HepG2 Assay for M32 Transcription Factor (Internal Marker) (AID 2282949).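 Further: background control marker of the multiplexed CIS panel rather than a real target.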 Conditions: HepG2 Attagene cis-factorial M32 reporter, mRNA; actives raise or lower the signal. In a few lines: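 HepG2 cells transiently transfected with multiplexed cis-regulated reporter units, dosed 24 h. Reporter mRNA quantified by RT-PCR, 6-FAM labelling, HpaI digestion and capillary electrophoresis; bidirectional fit vs DMSO.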

Test [2] in a line: ATG_M_06_CIS: Attagene CIS-FACTORIAL HepG2 Assay for M06 Transcription Factor (Internal Marker) (AID 2282950). The note with it: HepG2 Attagene CIS-FACTORIAL M06 internal marker reporter; actives raise or lower the signal. In a few lines:
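HepG2 cells transiently transfected with cis-regulated multiple reporter transcription units were exposed to chemical for 24 h; reporter mRNA was quantified by RT-PCR, 6-FAM primer labelling, HpaI digestion and capillary electrophoresis, fitted bidirectionally against DMSO.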

The target in test [3] is Hypoxia-inducible factor 1-alpha (Homo sapiens) (UniProt Q16665). Nature of the test: ATG_HIF1a_CIS: Attagene CIS-FACTORIAL HepG2 Assay for human Hypoxia Inducible Factor 1 (HIF1A) (AID 2282951). The note with it: HepG2 Attagene cis-factorial HIF1a reporter transcription; actives raise or lower the signal. In a few lines: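 In this multiplexed cell assay, HepG2 cells bearing transfected cis reporters are dosed for 24 h and reporter mRNA is read by RT-PCR plus capillary electrophoresis; signal increases and decreases are both scored against DMSO.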
Sequence of Hypoxia-inducible factor 1-alpha (Homo sapiens) (Q16665 whole entry, looked up): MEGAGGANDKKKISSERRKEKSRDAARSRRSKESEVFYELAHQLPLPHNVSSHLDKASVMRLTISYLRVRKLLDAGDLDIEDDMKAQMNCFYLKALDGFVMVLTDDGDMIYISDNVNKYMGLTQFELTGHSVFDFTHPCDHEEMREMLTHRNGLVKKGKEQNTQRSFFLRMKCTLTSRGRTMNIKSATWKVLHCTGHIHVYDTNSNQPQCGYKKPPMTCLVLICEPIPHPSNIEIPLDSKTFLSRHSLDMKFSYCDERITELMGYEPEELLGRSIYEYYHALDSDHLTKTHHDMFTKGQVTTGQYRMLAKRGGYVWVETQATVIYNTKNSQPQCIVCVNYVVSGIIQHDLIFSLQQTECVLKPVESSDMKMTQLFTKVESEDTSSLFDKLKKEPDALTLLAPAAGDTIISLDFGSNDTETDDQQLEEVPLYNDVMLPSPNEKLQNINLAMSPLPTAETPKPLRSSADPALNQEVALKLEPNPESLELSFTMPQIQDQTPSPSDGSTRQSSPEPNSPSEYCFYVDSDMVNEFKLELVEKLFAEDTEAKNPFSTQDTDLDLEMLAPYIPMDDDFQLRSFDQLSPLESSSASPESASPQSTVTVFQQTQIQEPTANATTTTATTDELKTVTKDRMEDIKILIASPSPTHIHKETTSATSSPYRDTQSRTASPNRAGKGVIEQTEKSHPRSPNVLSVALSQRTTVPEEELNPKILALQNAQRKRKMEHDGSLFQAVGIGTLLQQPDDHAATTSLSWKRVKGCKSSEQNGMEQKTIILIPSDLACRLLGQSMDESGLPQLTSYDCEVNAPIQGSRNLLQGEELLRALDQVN

Test [4] addresses Hepatocyte nuclear factor 6 (Homo sapiens) (UniProt Q9UBC0). The test is described as follows: ATG_HNF6_CIS: Attagene CIS-FACTORIAL HepG2 Assay for human Hepatocyte Nuclear Factor 6 (HNF6) (AID 2282952). The note with it: HepG2 Attagene cis-factorial HNF6 reporter transcription; actives raise or lower the signal. The essentials:
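HepG2 cells transiently transfected with cis-element-driven multiplexed reporter units measuring endogenous transcription factor activity. After 24 h exposure, reporter mRNA quantified by RT-PCR, FAM-labelled fragments and capillary electrophoresis; bidirectional fitting versus DMSO.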

The target in test [5] is Heat shock factor protein 1 (Homo sapiens) (UniProt Q00613). The test is described as follows: ATG_HSE_CIS: Attagene CIS-FACTORIAL HepG2 Assay for human Heat Shock Transcription Factor 1 (HSE) (AID 2282953). The note with it: HepG2 HSE cis-reporter, Attagene RNA transcription; actives raise or lower the signal. In a few lines: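 HepG2 cells transiently transfected with multiple reporter transcription units under cis-regulatory promoter control, measuring endogenous transcription factor activity. After 24 h chemical exposure, reporter mRNA quantified by RT-PCR, fluorescent labelling, HpaI digestion and capillary electrophoresis; bidirectional fit versus DMSO.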
Sequence of Heat shock factor protein 1 (Homo sapiens) (Q00613 whole entry, looked up): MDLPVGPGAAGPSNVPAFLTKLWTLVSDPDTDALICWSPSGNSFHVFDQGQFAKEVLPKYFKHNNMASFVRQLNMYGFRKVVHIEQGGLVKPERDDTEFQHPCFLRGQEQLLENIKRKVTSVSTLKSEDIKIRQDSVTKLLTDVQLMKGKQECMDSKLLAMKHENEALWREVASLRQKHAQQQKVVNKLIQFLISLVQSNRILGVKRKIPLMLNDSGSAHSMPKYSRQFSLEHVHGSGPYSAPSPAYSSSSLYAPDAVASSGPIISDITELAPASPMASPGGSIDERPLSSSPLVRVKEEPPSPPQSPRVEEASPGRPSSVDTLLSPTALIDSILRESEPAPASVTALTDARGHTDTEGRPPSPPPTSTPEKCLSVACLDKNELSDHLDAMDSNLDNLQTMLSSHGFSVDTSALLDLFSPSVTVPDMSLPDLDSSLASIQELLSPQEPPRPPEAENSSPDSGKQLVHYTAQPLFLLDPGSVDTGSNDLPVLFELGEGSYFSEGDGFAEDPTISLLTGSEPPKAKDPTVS

The nature of test [6]: ATG_MRE_CIS: Attagene CIS-FACTORIAL HepG2 Assay for human Metal Responsive Element (MRE) (AID 2282954). The note with it: HepG2 MRE cis-reporter transcription, Attagene multiplex; actives raise or lower the signal. In a few lines:
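Step one: transfect HepG2 with cis-regulated reporter units. Step two: dose 24 h. Step three: isolate RNA, RT-PCR, 6-FAM label, HpaI digest, capillary electrophoresis. Fit bidirectionally to DMSO.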

The nature of test [7]: ATG_PBREM_CIS: Attagene CIS-FACTORIAL HepG2 Assay for human Phenobarbital-responsive Enhancer Module (PBREM) (AID 2282955). The note with it: HepG2 PBREM cis-reporter, Attagene multiplexed transcription; actives raise or lower the signal. In a few lines:
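After a 24 h incubation with test chemical, transfected HepG2 cells yield total RNA; reporter-specific RT-PCR products are fluorescently labelled, HpaI-digested and resolved by capillary electrophoresis against ROX size standards.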

Test [8] is described as follows: ATG_PXRE_CIS: Attagene CIS-FACTORIAL HepG2 Assay for human Pregnane X Receptor Element (PXRE) (AID 2282957). Conditions: HepG2 Attagene CIS-FACTORIAL PXRE reporter, mRNA; actives raise or lower the signal. In a few lines: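 HepG2 cells transiently transfected with cis-element-driven multiplexed reporter units; after 24 h chemical exposure, reporter mRNA measured by RT-PCR, 6-FAM labelling, HpaI digestion and capillary electrophoresis. Bidirectional fitting relative to DMSO.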

Test [9] in a line: ATG_PPRE_CIS: Attagene CIS-FACTORIAL HepG2 Assay for human Peroxisome Proliferator-activated Response Element (PPRE) (AID 2282958). The note with it: HepG2 PPRE cis-element reporter, Attagene transcription factor profiling; actives raise or lower the signal. The essentials:
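Multiplexed reporter transcription units under cis-regulatory promoters were transfected into HepG2 cells to capture endogenous factor activity. A 24 h incubation preceded RNA isolation and fluorescent RT-PCR fragment analysis.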

Test [10] in a line: ATG_RORE_CIS: Attagene CIS-FACTORIAL HepG2 Assay for human RAR-related Orphan Receptor Element (RORE) (AID 2282959). The note with it: HepG2 Attagene cis-factorial RORE reporter, mRNA; actives raise or lower the signal. In a few lines:
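Fluorescence intensity of reporter-specific cDNA fragments, separated by capillary electrophoresis, gives the signal. Source: HepG2 liver cells transiently transfected with cis-element reporters and exposed 24 h; DMSO-normalized bidirectional fit.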

The nature of test [11]: ATG_Sox_CIS: Attagene CIS-FACTORIAL HepG2 Assay for human SRY-box transcription factor (SOX) (AID 2282960). Conditions: HepG2 Attagene cis-factorial SOX reporter, mRNA; actives raise or lower the signal. In a few lines:
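After 24 h of chemical treatment, transfected HepG2 reporter cells are lysed for total RNA. Transcript levels come from RT-PCR with labelled primer extension and capillary electrophoresis, analysed bidirectionally versus DMSO.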

Test [12] deals with Transcription factor Sp1 (Homo sapiens) (UniProt P08047). Nature of the test: ATG_Sp1_CIS: Attagene CIS-FACTORIAL HepG2 Assay for human Specificity Protein 1 (Sp1) (AID 2282961). Conditions: HepG2 Sp1 cis-reporter transcription, actives raise or lower the signal. The essentials:
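Sp1-driven reporter mRNA, read as capillary electrophoresis fluorescence after RT-PCR, in transiently transfected HepG2 cells dosed for 24 h; signal change in either direction relative to DMSO.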

The nature of test [13]: ATG_SREBP_CIS: Attagene CIS-FACTORIAL HepG2 Assay for human Sterol Regulatory Element Binding (SREBP) (AID 2282962). Conditions: HepG2 Attagene cis-factorial SREBP reporter, mRNA; actives raise or lower the signal. The essentials: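 HepG2 cells transiently transfected with multiplexed cis-element reporter units report endogenous transcription factor activity. After 24 h of chemical exposure, reporter mRNA was quantified by RT-PCR, 6-FAM labelling, HpaI digestion and capillary electrophoresis; bidirectional fits used DMSO as baseline.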

Test [14] deals with Signal transducer and activator of transcription 3 (Homo sapiens) (UniProt P40763). Nature of the test: ATG_STAT3_CIS: Attagene CIS-FACTORIAL HepG2 Assay for human Signal Transducer and Activator of Transcription 3 (STAT3) (AID 2282963). The note with it: HepG2, Attagene cis-factorial STAT3 reporter transcription; actives raise or lower the signal. In a few lines:
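Transcript-level reporter assay. HepG2 transient MRTU transfection, 24 h exposure, fluorescence detection after RT-PCR and CE; DMSO baseline.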

A short description of test [15]: ATG_TA_CIS: Attagene CIS-FACTORIAL HepG2 Assay for human TA Basal Promoter (AID 2282964). The note with it: HepG2 Attagene CIS-factorial TA basal promoter reporter; actives raise or lower the signal. In a few lines:
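HepG2 cells transiently transfected with multiplexed cis-promoter reporter units, dosed 24 h. Reporter mRNA measured by RT-PCR, 6-FAM labelling, HpaI digestion and capillary electrophoresis; bidirectional fit versus DMSO baseline, serving as background control.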

Test [16] can be described thus: ATG_TAL_CIS: Attagene CIS-FACTORIAL HepG2 Assay for human TAL Basal Promoter (AID 2282966).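 Further: background control endpoint measuring basal TAL promoter reporter mRNA not a specific factor.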 The note with it: HepG2 Attagene cis-factorial TAL promoter reporter; actives raise or lower the signal. In a few lines:
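HepG2 cells transiently transfected with multiplexed cis-promoter reporter units, dosed 24 h. Reporter mRNA quantified by RT-PCR, 6-FAM labelling, HpaI digestion and capillary electrophoresis; TAL basal promoter serves as background control, fitted bidirectionally versus DMSO.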

The nature of test [17]: ATG_VDRE_CIS: Attagene CIS-FACTORIAL HepG2 Assay for human Vitamin D Receptor Element (VDRE) (AID 2282968). Conditions: HepG2 VDRE cis-reporter transcription, actives raise or lower the signal. The essentials: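 RT-PCR/CE readout of reporter mRNA; HepG2, transient transfection, 24 h dosing; DMSO baseline; bidirectional analysis.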
Test [18] addresses Paired box protein Pax-6 (Homo sapiens) (UniProt P26367). The test is described as follows: ATG_Pax6_CIS: Attagene CIS-FACTORIAL HepG2 Assay for human Paired Box 6 (PAX6) (AID 2282956). Conditions: HepG2 CIS-FACTORIAL PAX6 reporter transcription, RNA readout; actives raise or lower the signal. In a few lines: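 HepG2 cells transiently transfected with multiplexed cis-promoter reporter units (endogenous TF activity) were dosed for 24 h. Reporter mRNA was quantified by RT-PCR, 6-FAM labeling, HpaI digestion and capillary electrophoresis; bidirectional fitting versus DMSO baseline.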

A short description of test [19]: ATG_TGFb_CIS: Attagene CIS-FACTORIAL HepG2 Assay for human Transforming Growth Factor (TGF) (AID 2282967). Conditions: HepG2 Attagene CIS TGFb reporter, mRNA transcription; actives raise or lower the signal. In a few lines: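 HepG2 cells transiently transfected with cis-promoter-driven multiplexed reporter units; 24 h compound exposure. Reporter mRNA measured by RT-PCR, 6-FAM labeling, HpaI digestion and capillary electrophoresis; bidirectional fit versus DMSO baseline.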

The nature of test [20]: ATG_TCF_b_cat_CIS: Attagene CIS-FACTORIAL HepG2 Assay for human T-Cell-Factor with beta-catenin (TCF/b-cat) (AID 2282965). The note with it: HepG2 TCF/beta-catenin cis-reporter transcription, actives raise or lower the signal. The essentials: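 Using capillary electrophoresis as the read-out, labelled reporter cDNA fragments from transiently transfected HepG2 were sized and quantified. Exposure lasted 24 hours; activity in either direction was referenced to DMSO.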

Activity calls are given as the source filed them. How the source made its calls: active means hit-call score of the fitted dose curve at least 0.9, where 1 is the maximum; inactive means score below 0.9.

Sequence of Signal transducer and activator of transcription 3 (Homo sapiens) (P40763 whole entry, looked up): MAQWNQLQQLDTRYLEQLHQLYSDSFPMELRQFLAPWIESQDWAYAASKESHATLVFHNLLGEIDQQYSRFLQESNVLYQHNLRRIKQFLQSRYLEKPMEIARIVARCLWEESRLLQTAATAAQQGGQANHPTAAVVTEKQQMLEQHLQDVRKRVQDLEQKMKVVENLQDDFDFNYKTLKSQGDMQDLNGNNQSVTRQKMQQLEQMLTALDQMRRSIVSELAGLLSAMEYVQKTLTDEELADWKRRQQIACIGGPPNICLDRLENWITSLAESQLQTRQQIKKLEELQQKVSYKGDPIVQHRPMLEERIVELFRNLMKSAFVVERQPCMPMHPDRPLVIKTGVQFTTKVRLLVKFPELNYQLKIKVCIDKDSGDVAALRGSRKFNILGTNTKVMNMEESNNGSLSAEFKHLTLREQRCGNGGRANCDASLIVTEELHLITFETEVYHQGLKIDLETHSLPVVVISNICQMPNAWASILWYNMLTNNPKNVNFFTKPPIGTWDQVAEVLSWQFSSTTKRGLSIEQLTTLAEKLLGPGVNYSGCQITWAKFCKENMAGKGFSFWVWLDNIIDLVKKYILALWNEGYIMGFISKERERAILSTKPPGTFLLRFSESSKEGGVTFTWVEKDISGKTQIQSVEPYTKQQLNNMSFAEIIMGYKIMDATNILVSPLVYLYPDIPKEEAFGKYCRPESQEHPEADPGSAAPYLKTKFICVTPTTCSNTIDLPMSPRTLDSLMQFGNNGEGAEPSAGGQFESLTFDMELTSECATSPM
Sequence of Transcription factor Sp1 (Homo sapiens) (P08047 whole entry, looked up): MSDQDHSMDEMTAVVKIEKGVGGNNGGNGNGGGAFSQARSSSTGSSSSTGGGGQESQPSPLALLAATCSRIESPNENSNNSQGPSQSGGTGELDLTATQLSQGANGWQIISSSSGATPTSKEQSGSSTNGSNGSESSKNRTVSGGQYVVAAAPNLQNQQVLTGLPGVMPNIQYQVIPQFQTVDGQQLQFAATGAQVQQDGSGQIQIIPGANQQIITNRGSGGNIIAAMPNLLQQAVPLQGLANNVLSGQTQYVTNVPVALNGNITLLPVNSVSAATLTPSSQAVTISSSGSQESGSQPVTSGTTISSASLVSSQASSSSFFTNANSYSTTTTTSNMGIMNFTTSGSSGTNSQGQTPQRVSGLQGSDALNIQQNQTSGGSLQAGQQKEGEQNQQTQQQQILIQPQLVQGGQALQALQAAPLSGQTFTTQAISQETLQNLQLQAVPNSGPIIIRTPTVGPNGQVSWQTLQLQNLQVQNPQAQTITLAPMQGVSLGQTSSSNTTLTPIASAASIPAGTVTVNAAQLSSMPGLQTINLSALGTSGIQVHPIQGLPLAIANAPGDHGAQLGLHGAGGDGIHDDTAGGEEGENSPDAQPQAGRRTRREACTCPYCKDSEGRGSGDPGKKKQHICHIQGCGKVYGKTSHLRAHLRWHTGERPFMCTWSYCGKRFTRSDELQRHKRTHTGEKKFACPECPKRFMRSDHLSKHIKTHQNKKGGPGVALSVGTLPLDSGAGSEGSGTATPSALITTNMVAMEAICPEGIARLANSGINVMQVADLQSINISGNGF
Sequence of Hepatocyte nuclear factor 6 (Homo sapiens) (Q9UBC0 whole entry, looked up, the tested form may be a part): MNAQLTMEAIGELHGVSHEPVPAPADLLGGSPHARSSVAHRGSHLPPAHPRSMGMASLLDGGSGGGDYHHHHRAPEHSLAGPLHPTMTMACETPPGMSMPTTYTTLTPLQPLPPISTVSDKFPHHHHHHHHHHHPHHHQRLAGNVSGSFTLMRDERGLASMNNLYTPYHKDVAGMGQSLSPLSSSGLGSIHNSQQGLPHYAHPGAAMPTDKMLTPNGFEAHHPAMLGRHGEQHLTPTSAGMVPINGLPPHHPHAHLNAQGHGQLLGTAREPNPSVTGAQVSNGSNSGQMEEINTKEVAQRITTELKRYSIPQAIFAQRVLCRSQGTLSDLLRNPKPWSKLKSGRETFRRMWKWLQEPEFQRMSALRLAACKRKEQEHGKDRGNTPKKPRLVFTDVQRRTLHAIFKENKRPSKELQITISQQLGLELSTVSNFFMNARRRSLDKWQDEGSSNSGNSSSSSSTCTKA
Sequence of Paired box protein Pax-6 (Homo sapiens) (P26367 whole entry, looked up): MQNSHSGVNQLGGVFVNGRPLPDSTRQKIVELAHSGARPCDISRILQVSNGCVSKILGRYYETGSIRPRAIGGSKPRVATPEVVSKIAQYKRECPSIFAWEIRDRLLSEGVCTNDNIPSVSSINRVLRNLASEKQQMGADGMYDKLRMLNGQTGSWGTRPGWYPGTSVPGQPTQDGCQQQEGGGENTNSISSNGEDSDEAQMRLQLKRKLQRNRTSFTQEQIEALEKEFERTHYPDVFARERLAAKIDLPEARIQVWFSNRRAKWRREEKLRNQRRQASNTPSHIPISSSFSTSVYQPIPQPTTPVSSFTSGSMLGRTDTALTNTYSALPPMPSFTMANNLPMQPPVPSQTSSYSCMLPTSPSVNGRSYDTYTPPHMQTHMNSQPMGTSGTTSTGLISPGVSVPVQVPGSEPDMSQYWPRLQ

Regarding `CC(C)[N+](=O)[O-]`, the molecule was called inactive in [1], in test [2], in test [3], in test [4], in test [5] and in [6]. For the same molecule, the outcome in test [7], in test [8], in test [9], in test [10], in test [11] and in test [12] was inactive. The result in test [13], in test [14], in test [15], in test [16] and in test [17] was inactive.

One may read the AC50 as the concentration at which the activity in the assay is half-maximal. As to `C=CC(=O)OCC(COC(=O)C=C)(COC(=O)C=C)COC(=O)C=C`, the molecule was called inactive in [1], in test [2], in test [3], in [4], in test [8] and in test [9]. Further, the outcome in test [11], in test [13], in [14], in [15], in test [16] and in test [19] was inactive. The AC50 is 56.5 µM (active) in [5]; 8.5 µM (active) in test [6]; 8.18 µM (active) in [18]; 8.19 µM (active) in [10]; 8.41 µM (active) in test [12].

For the molecule `CNC(=O)N(C)c1nc2ccccc2s1`, the result in [1], in test [2], in [3], in test [4], in test [5] and in test [6] was inactive. The call in test [18], in test [9], in test [10], in [11], in test [12] and in [13] was inactive. Further, the call in test [14], in test [15], in test [20], in test [16], in [19] and in test [17] was inactive. In test [8], the concentration at half-maximal activity (AC50) is 27.5 µM (active).

On to `CCCCOP(=O)(CCCC)OCCCC`, for which the molecule was classed as inactive in test [1], in test [2], in test [3], in [4], in test [5] and in test [6]. Besides, the result in [18], in test [9], in test [12], in test [13], in test [14] and in test [15] was inactive. The call in test [20], in test [16] and in test [19] was inactive. The half-maximal activity concentration (AC50) in [8] was 6.97 µM (active); in test [17], 17.7 µM (active).
